Several values for one entry are separate records, joined by “and”; a condition that tells them apart may be missing. Equal entries are not always repeated. Records with an inconclusive call do not appear. Activity calls are given as the source filed them. Unless noted, calls follow the shape of the dose curve; as a rule, active = well fitted curve in the direction sought with a large enough effect; inconclusive = small, poorly fitted or top-dose-only effect, or another doubt; inactive = no such curve, though single readings can be large; an effect the other way counts as inactive or inconclusive.
Experiments:
[1] = AP1 Signaling Pathway (AID 357; active = well fitted curve in either direction with a large enough effect, not every such curve was filed as active;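 also: ME-180 reporter cells stimulated with EGF at its EC50 level; % is scaled to controls: 0 for no effect and ±100 for the full control effect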); settings: ME-180 AP-1-bla reporter, EGF-induced, beta-lactamase ratio, 5 h
Procedure, shortened: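 A ratiometric CCF4 readout (405 nm excitation; 460 and 530 nm emission) quantified AP-1-driven beta-lactamase in ME-180 cells after 5 h with compound and EC50 EGF; AC50 values were derived for activators and inhibitors.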

[2] = target: Cytochrome P450 1A2 (Homo sapiens) (UniProt P05177); assay: p450-cyp1a2 (AID 410; calls by dose curve; also: potency is read from the fitted curve at half-maximal effect;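 as to activity change, negative = inhibition: -100% = full effect of reference inhibitor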); settings: recombinant CYP1A2, luciferin-ME demethylation, luminescence; series mostly up to 57 µM
Procedure, shortened: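 Luminescent demethylation readout: Luciferin-ME (100uM, equal to Km) turned over by 20nM CYP1A2 for 60 min at room temperature after NADPH regeneration addition, following 10 min compound preincubation. Normalization used 57 uM furafylline as full inhibition.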

[3] = NFAT Signaling Pathway (AID 444; active = well fitted curve in either direction with a large enough effect, not every such curve was filed as active;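 also: carbachol stimulus at about its EC50 of 1 µM final; % is scaled to controls: 0 for no effect and ±100 for the full control effect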); settings: Jurkat NFAT-bla M1, carbachol, beta-lactamase ratio, 5 h
Procedure, shortened: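 Read-out: CCF4 FRET ratio (460 nm/530 nm) after 1 h RT dye loading, used for %activity and AC50 from titration series. Cells: Jurkat NFAT-β-lactamase/M1 line, treated with compound plus 1 uM carbachol for 5 h, 37 °C.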

[4] = Stat Signaling Pathway (AID 446; active = well fitted curve in either direction with a large enough effect, not every such curve was filed as active;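 also: ME-180 cervical cancer cells given 40 pM IL-6 alongside compound; SIE-controlled beta-lactamase reporter measured as 460/530 nm FRET emission ratio; % is scaled to controls: 0 for no effect and ±100 for the full control effect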); settings: ME-180 (cervical carcinoma) SIE beta-lactamase reporter, IL-6 stimulated, 5 h
Procedure, shortened: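 Normalization used AC90 stimulation (300 pM IL-6) and AC90 inhibition (125 nM pan-JAK inhibitor at 40 pM IL-6). The underlying signal is SIE-driven beta-lactamase in ME-180 cells after 5 h IL-6 exposure with compound.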

[5] = target: Glucocorticoid receptor (Homo sapiens) (UniProt P04150); assay: GR-GFP Redistribution (AID 450;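 active = compounds whose dose series gives a full or clear partial fitted curve of increased nuclear translocation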; also: potency is read from the fitted curve at half-maximal effect); settings: U2OS GR-GFP nuclear translocation, laser cytometry, 2 h
[6] = target: Glucocorticoid receptor (Homo sapiens) (UniProt P04150); assay: GR-EFC Redistribution (AID 451; calls by dose curve; also: potency is read from the fitted curve at half-maximal effect); settings: CHO-K1 GR-EFC translocation, beta-gal luminescence, 2 h
Procedure, shortened: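 Translocation of GR-ED fusion to nuclear EA restores b-gal, read by luminescence after 1 h room-temperature detection. Engineered CHO-K1 biosensor cells, 1,000/well, exposed 2 h at 37 C to titrations up to 46 uM final.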

[7] = target: Mitogen-activated protein kinase 10 (Mus musculus) (UniProt Q61831); assay: JNK3 AlphaScreen Assay (AID 530; active = well fitted curve in either direction with a large enough effect, not every such curve was filed as active;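 also: kinase came from lysate of stimulated human HepG2 cells; signal reports phosphorylation of biotinylated GST-cJun 1-79 at Ser73 with 10 µM ATP; % is scaled to controls: 0 for no effect and ±100 for the full control effect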); settings: JNK3 lysate, c-Jun phosphorylation; series mostly up to 57.1 µM
Procedure, shortened: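 qHTS titrations with 15 min compound pre-incubation before adding ATP (10 uM final). Read-out: AlphaScreen of Ser73-phosphorylated biotin-GST-cJun using HepG2 lysate JNK3 activated by IL-1β and TNFα.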

[8] = target: 3',5'-cyclic-AMP phosphodiesterase 4B (Homo sapiens) (UniProt Q07343); assay: qHTS Assay for Inhibitors of PDE-IV (AID 607; active = well fitted activation curve with a large enough effect in the main read-out, with a control signal flat, not every such curve was filed as active; also: % of control where 0% means no effect); settings: HEK293 ACTOne CNG channel cells, membrane potential fluorescence; series mostly up to 22.9 µM
Procedure, shortened: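 HEK293 ACTOne cells with CNG channel (1000/well), endogenous PDE4; membrane potential dye, compounds up to 22.9 uM final. Fluorescence Ex 535/Em 590; RO 20-1724 (100 uM final) as reference.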

[9] = target: Guanine nucleotide-binding protein G(i) subunit alpha-1 (Homo sapiens) (UniProt P63096); assay: qHTS Assay for Inhibitors of RGS12 GoLoco Motif Activity (Green Fluorophore) (AID 879); settings: Galphai1/FITC-RGS12 GoLoco peptide, fluorescence polarization; series mostly up to 57.1 µM;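 also: 0% = labeled peptide with Gαi1 and full inhibition = labeled peptide alone without protein; negative values mean loss of peptide binding seen as reduced polarization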
Procedure, shortened: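 A drop in FITC polarization marked displacement of the FITC-tagged RGS12 GoLoco peptide (10 nM) from Gαi1 (50 nM). Compounds were incubated 10 min at room temperature in Tris pH 7.5 buffer containing 150 mM NaCl, 0.1 mM GDP and 0.05% NP40; unlabeled peptide titration served as control.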

[10] = target: Cytochrome P450 3A4 (Homo sapiens) (UniProt P08684); assay: qHTS Assay for Inhibitors and Substrates of Cytochrome P450 3A4 (AID 884); settings: recombinant CYP3A4, Luciferin-PPXE luminescence; series mostly up to 57.1 µM; also: potency is read from the fitted curve at half-maximal effect; nearly all actives have a fitted effect of over 50% in size
Procedure, shortened: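 Luminescent readout of luciferin produced by CYP3A4 (20 nM) dealkylation of Luciferin-PPXE, 25 uM (its KM). NADPH-driven reaction ran 60 min at RT after 10 min compound preincubation; data scaled to 57 uM ketoconazole as 100% inhibition.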

[11] = target: Cytochrome P450 3A4 (Homo sapiens) (UniProt P08684); assay: qHTS Assay for Activators of Cytochrome P450 3A4 (AID 885); settings: recombinant CYP3A4, Luciferin-PPXE luminescence, 60 min; series mostly up to 57.1 µM; also: nearly all actives have a fitted effect of over 65% in size
Procedure, shortened: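 Human CYP3A4 dealkylates Luciferin-PPXE to luciferin, which luciferase detection converts to light. Substrate was at its KM (25uM), buffer 200mM KPO4, reaction 60 min at RT.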

[12] = target: Cytochrome P450 2D6 (Homo sapiens) (UniProt P10635); assay: qHTS Assay for Inhibitors and Substrates of Cytochrome P450 2D6 (AID 891); settings: recombinant CYP2D6, luciferin-ME EGE luminescence; series mostly up to 57.1 µM; also: nearly all actives have a fitted effect of over 60% in size; also: potency is read from the fitted curve at half-maximal effect
Procedure, shortened: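 Luminescent read-out of luciferin formed by 5 nM human CYP2D6 demethylating 30 uM Luciferin-ME EGE (Km level) over 60 min at room temperature after NADPH regeneration addition. Data normalized to full inhibition by 1.43 uM quinidine.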

[13] = target: Cytochrome P450 2C19 (Homo sapiens) (UniProt P33261); assay: qHTS Assay for Inhibitors and Substrates of Cytochrome P450 2C19 (AID 899); settings: recombinant CYP2C19, luciferin-H EGE luminescence; series mostly up to 57.1 µM; also: nearly all actives have a fitted effect of over 60% in size; also: potency is read from the fitted curve at half-maximal effect
Procedure, shortened: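 Reactions contain 5nM enzyme, 10uM Luciferin-H EGE (KM) and 50mM KPO4; compound preincubates 10 min at 37C, NADPH regeneration starts turnover for 60 min. Luminescence after detection reagent gives activity.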

[14] = target: DNA dC->dU-editing enzyme APOBEC-3G (Homo sapiens) (UniProt Q9HC16); assay: qHTS for inhibitors of Vif-A3G interactions: Validation (AID 588379); settings: Vif-A3G protein interaction assay; series mostly up to 46.1 µM; also: 0% is about no effect
Procedure, shortened: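 Yellow fluorescence (Ex 488, Em 500-530) of Vif-coexpressing HeLa A3G-eYFP cells, scanned by Acumen cytometer, reports blocked A3G degradation. Cells plated at 700/well overnight at 37 deg C before compound addition, then a further overnight compound incubation at 37 deg C.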

[15] = test system: Zika virus NS2B-NS3 protease; assay: Primary screen GU AMC qHTS for Zika virus inhibitors (AID 1347154); settings: Zika NS2B-NS3 unlinked protease, AMC fluorogenic substrate; series mostly up to 54.1 µM;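 also: 0% = no-inhibitor control and -100% = no-enzyme control; nearly all actives have a fitted effect of over 70% in size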
Procedure, shortened: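 Fluorogenic AMC-substrate cleavage by noncovalent NS2B-NS3 protease complex (25 nM, pH 8.0 Tris buffer with Tween 20) followed for 15 minutes at room temperature (~20% conversion). Percent inhibition from ex340/em450 signal change, fitted by 4-parameter Hill equation.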

[16] = Primary qHTS for small molecule stabilizers of the endoplasmic reticulum resident proteome: Secreted ER Calcium Modulated Protein (SERCaMP) assay (AID 1508630); settings: SH-SY5Y GLuc-SERCaMP (Gaussia luciferase released on ER calcium loss) secretion, thapsigargin, luminescence; series mostly up to 38.4 µM; also: % is scaled to controls: 0 for no effect and ±100 for the full control effect
Procedure, shortened: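 The SH-SY5Y reporter protocol was run at 3 concentrations up to 38.3 uM (primary) or 11 concentrations (follow-up): 16 h compound, 100 nM thapsigargin for 4 h, then extracellular luciferase luminescence.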

[17] = target: Rap guanine nucleotide exchange factor 3 (Homo sapiens) (UniProt O95398); assay: Confirmatory qHTS for agonist of cAMP-regulated guanine nucleotide exchange factor 3 (EPAC1) (AID 1645881); settings: EPAC1 Rap1B BODIPY-GDP exchange fluorescence, 100% = cAMP control response; series mostly up to 154 µM;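 also: EPAC1 catalysed release of BODIPY-GDP from Rap1B seen as fluorescence loss; nearly all actives have a fitted effect of over 75% in size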
[18] = target: Ubiquitin carboxyl-terminal hydrolase 1 (Homo sapiens) (UniProt O94782); assay: Inhibitors of USP1/UAF1: Pilot qHTS (AID 504865); settings: purified USP1/UAF1, Ub-rhodamine cleavage fluorescence; series mostly up to 114 µM;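 also: rhodamine fluorescence freed from ubiquitin-rhodamine substrate followed over time; top concentration of the series differs between compounds; % is scaled to controls: 0 for no effect and ±100 for the full control effect; nearly all actives have a fitted effect of over 35% in size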
Procedure, shortened: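 Deubiquitinase activity followed as kinetic rhodamine fluorescence release from 150 nM Ub-Rho. 1 nM USP1/UAF1 with compound, after 15 min room-temperature preincubation, in HEPES pH 7.8 buffer containing TCEP, EDTA, BSA and Tween-20.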

[19] = target: Cytochrome P450 2C9 (Homo sapiens) (UniProt P11712); assay: qHTS Assay for Inhibitors and Substrates of Cytochrome P450 2C9 (AID 883); settings: recombinant CYP2C9, luciferin-H luminescence, 60 min; series mostly up to 57.1 µM; also: nearly all actives have a fitted effect of over 60% in size; also: potency is read from the fitted curve at half-maximal effect
Procedure, shortened: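 Turnover of Luciferin-H (100uM, KM) by 10nM human CYP2C9 was measured over 60 min at 37C with NADPH regeneration; inhibitors and some substrates reduce luminescence. Data normalized to sulphaphenazole 57uM.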

Chain of 3',5'-cyclic-AMP phosphodiesterase 4B (Homo sapiens) (Q07343 whole entry, looked up): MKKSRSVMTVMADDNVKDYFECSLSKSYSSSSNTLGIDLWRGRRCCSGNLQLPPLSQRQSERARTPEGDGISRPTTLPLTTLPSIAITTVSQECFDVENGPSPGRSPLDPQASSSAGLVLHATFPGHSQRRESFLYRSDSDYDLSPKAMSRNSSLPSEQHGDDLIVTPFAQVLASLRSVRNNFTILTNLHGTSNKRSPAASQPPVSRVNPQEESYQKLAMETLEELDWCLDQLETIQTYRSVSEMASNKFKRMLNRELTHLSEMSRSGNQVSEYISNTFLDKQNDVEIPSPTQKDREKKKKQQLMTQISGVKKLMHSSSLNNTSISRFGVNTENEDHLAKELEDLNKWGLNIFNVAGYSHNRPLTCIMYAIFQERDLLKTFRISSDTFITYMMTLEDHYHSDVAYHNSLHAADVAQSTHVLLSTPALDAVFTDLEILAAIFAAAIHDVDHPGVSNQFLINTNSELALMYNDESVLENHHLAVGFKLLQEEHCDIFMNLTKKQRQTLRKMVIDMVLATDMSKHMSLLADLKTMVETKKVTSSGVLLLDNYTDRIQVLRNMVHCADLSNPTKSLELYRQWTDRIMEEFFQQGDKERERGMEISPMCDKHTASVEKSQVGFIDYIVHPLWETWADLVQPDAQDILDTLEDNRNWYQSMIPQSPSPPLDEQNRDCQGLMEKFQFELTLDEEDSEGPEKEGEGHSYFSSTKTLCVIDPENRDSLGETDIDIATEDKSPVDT
Chain of Cytochrome P450 1A2 (Homo sapiens) (P05177 whole entry, looked up): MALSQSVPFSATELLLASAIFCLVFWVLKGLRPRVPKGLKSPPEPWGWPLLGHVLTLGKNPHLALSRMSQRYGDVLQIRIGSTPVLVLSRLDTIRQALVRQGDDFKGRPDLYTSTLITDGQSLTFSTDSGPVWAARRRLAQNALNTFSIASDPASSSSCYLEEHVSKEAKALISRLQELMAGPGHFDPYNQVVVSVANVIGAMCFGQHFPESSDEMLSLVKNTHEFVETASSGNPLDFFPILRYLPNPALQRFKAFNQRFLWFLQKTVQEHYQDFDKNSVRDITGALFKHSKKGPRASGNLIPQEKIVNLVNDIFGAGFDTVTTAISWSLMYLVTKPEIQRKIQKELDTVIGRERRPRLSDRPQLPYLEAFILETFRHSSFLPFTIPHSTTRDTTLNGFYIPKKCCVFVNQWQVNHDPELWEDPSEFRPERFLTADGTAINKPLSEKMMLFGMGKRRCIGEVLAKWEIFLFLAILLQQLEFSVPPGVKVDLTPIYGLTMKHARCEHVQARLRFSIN
Chain of Cytochrome P450 3A4 (Homo sapiens) (P08684 whole entry, looked up): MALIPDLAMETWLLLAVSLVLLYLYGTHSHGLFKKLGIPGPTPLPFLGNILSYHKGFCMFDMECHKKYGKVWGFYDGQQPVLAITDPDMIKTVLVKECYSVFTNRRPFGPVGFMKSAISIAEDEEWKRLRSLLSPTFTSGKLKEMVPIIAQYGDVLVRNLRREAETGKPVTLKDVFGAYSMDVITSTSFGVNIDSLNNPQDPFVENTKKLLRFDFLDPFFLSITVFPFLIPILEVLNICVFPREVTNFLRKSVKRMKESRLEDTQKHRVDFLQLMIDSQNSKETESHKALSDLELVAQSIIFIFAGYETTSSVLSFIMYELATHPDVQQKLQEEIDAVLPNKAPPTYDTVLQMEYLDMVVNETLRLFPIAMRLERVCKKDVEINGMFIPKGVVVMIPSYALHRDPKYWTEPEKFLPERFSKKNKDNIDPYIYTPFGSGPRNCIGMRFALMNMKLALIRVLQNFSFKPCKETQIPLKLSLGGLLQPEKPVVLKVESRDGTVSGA
Chain of Glucocorticoid receptor (Homo sapiens) (P04150 whole entry, looked up, the tested form may be a part): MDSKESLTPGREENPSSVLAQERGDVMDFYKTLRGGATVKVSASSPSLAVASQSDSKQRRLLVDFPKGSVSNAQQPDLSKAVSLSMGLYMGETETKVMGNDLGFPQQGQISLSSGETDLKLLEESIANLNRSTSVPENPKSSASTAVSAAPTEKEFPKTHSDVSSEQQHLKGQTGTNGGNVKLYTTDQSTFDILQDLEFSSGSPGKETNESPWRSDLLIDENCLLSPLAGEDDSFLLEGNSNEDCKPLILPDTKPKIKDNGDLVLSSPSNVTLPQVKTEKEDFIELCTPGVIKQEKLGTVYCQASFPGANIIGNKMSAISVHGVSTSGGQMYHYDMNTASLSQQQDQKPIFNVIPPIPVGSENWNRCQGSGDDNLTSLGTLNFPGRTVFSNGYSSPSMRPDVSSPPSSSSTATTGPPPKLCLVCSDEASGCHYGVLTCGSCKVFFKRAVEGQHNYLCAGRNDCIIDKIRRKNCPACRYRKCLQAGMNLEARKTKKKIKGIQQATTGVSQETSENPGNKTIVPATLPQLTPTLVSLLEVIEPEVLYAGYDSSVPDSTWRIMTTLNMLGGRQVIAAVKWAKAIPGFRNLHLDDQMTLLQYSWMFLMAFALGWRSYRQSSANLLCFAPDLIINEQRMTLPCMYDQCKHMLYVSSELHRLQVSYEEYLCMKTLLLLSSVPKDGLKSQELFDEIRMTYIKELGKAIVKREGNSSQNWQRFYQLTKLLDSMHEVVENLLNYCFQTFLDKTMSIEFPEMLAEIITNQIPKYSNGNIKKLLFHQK
Chain of Cytochrome P450 2C19 (Homo sapiens) (P33261 whole entry, looked up): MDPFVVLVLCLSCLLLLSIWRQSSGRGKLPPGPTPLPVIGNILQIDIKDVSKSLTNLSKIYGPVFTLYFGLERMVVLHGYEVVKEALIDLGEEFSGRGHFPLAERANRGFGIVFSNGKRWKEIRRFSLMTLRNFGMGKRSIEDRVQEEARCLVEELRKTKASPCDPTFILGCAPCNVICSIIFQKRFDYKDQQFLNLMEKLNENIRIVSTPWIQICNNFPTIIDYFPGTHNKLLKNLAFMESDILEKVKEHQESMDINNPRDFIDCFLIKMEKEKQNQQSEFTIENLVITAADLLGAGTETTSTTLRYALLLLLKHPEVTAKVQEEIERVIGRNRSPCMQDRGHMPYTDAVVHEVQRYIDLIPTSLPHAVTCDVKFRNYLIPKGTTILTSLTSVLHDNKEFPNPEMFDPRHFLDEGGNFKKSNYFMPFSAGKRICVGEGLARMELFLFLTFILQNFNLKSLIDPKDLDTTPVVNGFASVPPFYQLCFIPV
Chain of Guanine nucleotide-binding protein G(i) subunit alpha-1 (Homo sapiens) (P63096 whole entry, looked up): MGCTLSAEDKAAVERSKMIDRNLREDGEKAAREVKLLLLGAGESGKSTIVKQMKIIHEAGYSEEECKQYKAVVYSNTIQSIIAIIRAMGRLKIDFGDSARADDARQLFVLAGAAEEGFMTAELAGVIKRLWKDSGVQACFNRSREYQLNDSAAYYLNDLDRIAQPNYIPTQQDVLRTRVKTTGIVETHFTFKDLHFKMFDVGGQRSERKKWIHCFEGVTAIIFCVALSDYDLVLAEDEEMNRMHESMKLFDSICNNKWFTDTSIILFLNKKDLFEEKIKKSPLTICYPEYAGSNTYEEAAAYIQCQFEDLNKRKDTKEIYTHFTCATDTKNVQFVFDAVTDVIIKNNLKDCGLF
Chain of DNA dC->dU-editing enzyme APOBEC-3G (Homo sapiens) (Q9HC16 whole entry, looked up): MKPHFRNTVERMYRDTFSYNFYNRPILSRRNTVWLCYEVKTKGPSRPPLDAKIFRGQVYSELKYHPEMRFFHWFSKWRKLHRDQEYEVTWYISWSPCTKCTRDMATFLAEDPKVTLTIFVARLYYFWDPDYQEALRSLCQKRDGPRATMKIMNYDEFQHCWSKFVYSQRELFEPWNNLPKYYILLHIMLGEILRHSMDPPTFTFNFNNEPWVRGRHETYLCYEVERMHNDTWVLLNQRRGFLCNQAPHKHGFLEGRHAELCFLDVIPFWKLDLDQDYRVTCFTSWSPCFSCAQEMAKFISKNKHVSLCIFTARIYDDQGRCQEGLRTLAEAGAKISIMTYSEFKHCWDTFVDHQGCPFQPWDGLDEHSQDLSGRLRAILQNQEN
Chain of Ubiquitin carboxyl-terminal hydrolase 1 (Homo sapiens) (O94782 whole entry, looked up): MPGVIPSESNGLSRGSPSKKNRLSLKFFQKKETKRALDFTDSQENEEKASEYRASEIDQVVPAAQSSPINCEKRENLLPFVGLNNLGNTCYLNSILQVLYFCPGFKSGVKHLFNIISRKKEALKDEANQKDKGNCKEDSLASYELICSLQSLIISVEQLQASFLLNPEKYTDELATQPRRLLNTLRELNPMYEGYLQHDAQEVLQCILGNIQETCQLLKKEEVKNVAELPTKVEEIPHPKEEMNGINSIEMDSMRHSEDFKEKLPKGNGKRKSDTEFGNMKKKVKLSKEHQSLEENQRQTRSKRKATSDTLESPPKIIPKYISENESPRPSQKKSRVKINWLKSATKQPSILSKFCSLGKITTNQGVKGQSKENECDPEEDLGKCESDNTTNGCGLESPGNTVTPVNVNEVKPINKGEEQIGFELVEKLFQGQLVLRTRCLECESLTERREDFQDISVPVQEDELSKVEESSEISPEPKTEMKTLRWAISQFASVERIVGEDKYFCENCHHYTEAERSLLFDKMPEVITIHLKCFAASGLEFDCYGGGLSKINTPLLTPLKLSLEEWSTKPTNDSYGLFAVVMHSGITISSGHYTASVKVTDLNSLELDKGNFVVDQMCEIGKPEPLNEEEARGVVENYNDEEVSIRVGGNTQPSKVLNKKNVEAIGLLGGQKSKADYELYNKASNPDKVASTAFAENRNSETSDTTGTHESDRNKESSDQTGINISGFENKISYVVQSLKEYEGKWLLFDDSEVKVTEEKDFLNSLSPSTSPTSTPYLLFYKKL

C[C@@H](/C=C\c1cccc(Oc2ccc(F)cc2)c1)N(O)C(N)=O
inactive: activity change, negative = inhibition ([1]; at 38 µM (top of the series)) -29.9% | activity change, negative = inhibition ([3]; at 38 µM (top of the series)) -4.07% | activity, negative = inhibition ([4]; at 38 µM (top of the series)) 13.8% | Potency [5] > 46 µM | Potency [6] > 46 µM | Potency [7] | Potency [8] | outcome [9] | Potency [11] | Potency [14] | Potency [15] | Potency [16] | outcome [17]
active: Potency [2] 1 µM and 158 nM | Potency [10] 1.26 µM | Potency [12] 25.1 µM | Potency [13] 1.58 µM and 3.98 µM

CCOC(=O)[C@@]12C[C@@H]1/C(=N/O)c1ccccc1O2
inactive: activity change, negative = inhibition ([1]; at 38 µM (top of the series)) -6.63% | activity change, negative = inhibition ([3]; at 38 µM (top of the series)) -7.55% | activity, negative = inhibition ([4]; at 38 µM (top of the series)) -6.6% | Potency [5] > 46 µM | Potency [6] > 46 µM | Potency [7] | Potency [8] | outcome [9] | Potency [18] | Potency [14] | Potency [15] | Potency [16] | outcome [17]
active: Potency [2] 3.98 µM and 316 nM

COc1ccc2c(c1)c(CC(=O)N1CCOCC1)c(C)n2C(=O)c1ccc(Cl)cc1
active: Potency [2] 12.6 µM and 25.1 µM | Potency [19] 39.8 µM | Potency [10] 5.01 µM
inactive: activity change, negative = inhibition ([1]; at 38 µM (top of the series)) -8.4% | activity change, negative = inhibition ([3]; at 38 µM (top of the series)) 2.03% | activity, negative = inhibition ([4]; at 38 µM (top of the series)) -6.17% | Potency [5] > 46 µM | Potency [6] > 46 µM | Potency [7] | Potency [8] | outcome [9] | Potency [11] | Potency [12] | Potency [13] | Potency [14] | Potency [15] | Potency [16]

C[C@@H](C[C@H](N)C(=O)O)C(=O)O
inactive: activity change, negative = inhibition ([1]; at 7.69 µM (top of the series)) -5.85% | activity change, negative = inhibition [2] -18.7% [at 11.4 µM] | activity change, negative = inhibition ([3]; at 7.69 µM (top of the series)) 21.8% | activity, negative = inhibition ([4]; at 7.69 µM (top of the series)) 15.7% | Potency [5] > 46 µM | Potency [6] > 9.22 µM | activity change, negative = inhibition [7] -4.43% [at 11.4 µM] | Potency [8] | activity, negative = inhibition [13] 46.1% [at 11.4 µM] | Potency [15] | Potency [16]

N#CC(=C(/N)Sc1ccccc1N)/C(C#N)=C(\N)Sc1ccccc1N
inactive: Potency [15] | Potency [16]

COCCNC(=O)COc1ccc(OCCNC[C@@H](O)COc2ccccc2)cc1
active: Potency [12] 5.01 µM
inactive: Potency [2] | Potency [5] > 46 µM | Potency [6] > 46 µM | Potency [7] | Potency [8] | Potency [11] | Potency [18] | Potency [14] | Potency [15] | Potency [16]

CCCCN1CCC(CCC(=O)c2cc(Cl)c(N)cc2OC)CC1
inactive: Potency [2] | Potency [5] > 46 µM | Potency [6] > 46 µM | Potency [7] | Potency [8] | Potency [19] | Potency [18] | Potency [14] | Potency [15] | Potency [16]

O=C(NCCN1CCCCC1)c1ccc(I)cc1
inactive: Potency [5] > 46 µM | Potency [6] > 46 µM | Potency [7] | Potency [8] | Potency [18] | Potency [14] | Potency [15] | Potency [16]
active: Potency [2] 25.1 µM

CCOC(OCC)P(=O)(O)CCCNCc1ccc(Cl)c(Cl)c1
inactive: Potency [2] | Potency [5] > 46 µM | Potency [6] > 46 µM | Potency [7] | Potency [18] | Potency [14] | Potency [15] | Potency [16]
